The source of these data is the OligoGym collection.
Further: reference of the scale not given here.

The target of one assay is EPHX2. As to the kind of experiment: pooled miR-30 sensor sort-seq; sequence = guide strand. As to conditions: shRNA.
Sequence TTCCATGCAATATTCTTCTATT yielded a sensor-assay potency score (higher = more potent) of -0.473.
TATTCTTCTATTTCGGGAGGAG yielded a sensor-assay potency score (higher = more potent) of 0.331.
In the case of AACTGCTGCACATAGAACTGGA, the sensor-assay potency score (higher = more potent) was -0.354.
Turning to TTTCTGGCTGAAATCGCCTTGT, the sensor-assay potency score (higher = more potent) is -0.617.

Another assay addresses ERCC2. Described as above. As to conditions: shRNA.
Sequence TTGAGCAACTTTCGAAGCTCTT yielded a sensor-assay potency score (higher = more potent) of -0.541.
Turning to TTTGATCCTGAGCACCGTCTTC, the sensor-assay potency score (higher = more potent) is -1.12.
Still for that read-out and setting: next, TCGATGATGATGGTGAAGCCTT: -1.27.
Regarding TTAGCAAGGAGGGTGAGCGGGG, the sensor-assay potency score (higher = more potent) is -1.04.
Still for that read-out and setting: next, TAGCTATAAACCACCACATTGG: -1.42; TCAAATTCCTCATAGAATCGGC: -0.0111; TTGGGGTAGATGTCCAGCGGGG: -1.14.
Still for that read-out and setting: the result for TCTGGCACAGTTCTTGAGCAGT reads -0.9.
The same measure, in the same setting: next, AACAGGGATACTGTCTTCCCGG: -1.06; TGGAAGTCCAGGATCTTGGGGT: 0.059; TCAATCTCTGGCACAGTTCTTG: 0.0123.
In turn, TCGAAGCTCTTCAATCACCTTC showed a sensor-assay potency score (higher = more potent) of 0.181.
TATCGAGCAAGGAAGTATGGGC registered a sensor-assay potency score (higher = more potent) of 0.161.
Sequence TTCCCATCGACGTCCTTCCCAA registered a sensor-assay potency score (higher = more potent) of -0.665.
The same measure, in the same setting: the result for ATTCTCACGAATCTGGAACTGG reads -0.416; that for TGAATACACAAGTTTTTGCGGG, 0.0838.
TCGTCTGTCTCTTTGATCCTGA: the sensor-assay potency score (higher = more potent) was -0.221.
Still for that read-out and setting: next, TTGAGCTCCCGCATGTAGGAGA: -0.477.
The same measure, in the same setting: next, TGACAGACTGGAAACGCTCAAA: -0.97.
The same measure, in the same setting: next, TGTAGGAGAACTGCTCGGGGTA: -0.658.
With TTGAGCAGTAGATGAGTTTGGT, the sensor-assay potency score (higher = more potent) came out at 0.18.
Still for that read-out and setting: next, TTCAGCACAGAATCTGAGGGGC: 0.408; TTGCGCTGGATGCACACGCGCT: -1.42.
Same read-out and setting: the result for TAGAAGTTGAGCAACTTTCGAA reads 0.118.

A further assay deals with ERCC8. The assay is described as above. As to conditions: shRNA.
On to TTTAATTGTGATTTTGTTGTAG, for which the sensor-assay potency score (higher = more potent) was 0.555.
The sequence TCTGTCTTTATTTAATTCCAGT had a sensor-assay potency score (higher = more potent) of -1.2.
Still for that read-out and setting: the result for TTCTTTCAACATCTCTGTCTTT reads -0.331.
On the same count and under the same terms, the result for TCTAGTACCAACTGCTACCAAA reads -1.28; that for TTGTTGTAGTCTCATCATCATC, -1.65.
Same read-out and setting: next, TCTTTCAACATCTCTGTCTTTA: 0.0508; TATAGTTCATAAAATCTGCTGA: 0.347.
As to TCTACTGTCAGCACTTGCTGTT, the sensor-assay potency score (higher = more potent) is 0.468.
The same measure, in the same setting: next, TCACACCATCTGAACCACCTGA: 0.0366.
On the same count and under the same terms, next, TTGAAAAAAACACAGTCTCATT: -1.3; TAGCTGTCAGGAATAGACCATA: -0.945; TAACTTTCCCATTATGAGCAGT: -0.724.
